# Source: publication PMC7862700, “An all-to-all approach to the identification of sequence-specific readers for epigenetic DNA modifications on cytosine”
# Tests used:
# Assay in all cases: DAPPL (digital affinity profiling via proximity ligation, sequencing); 10 mM Tris-HCl pH 7.5, 50 mM NaCl, 1 mM DTT, 4% glycerol, room temperature, 30 min; GST-TFs on glutathione beads, 16-mer random dsDNA library, 0.1% formaldehyde crosslink after washing; high values mean tight binding
# FEV = molecular target: T1, FEV (Homo sapiens, UniProt Q99581 1-238); settings: protein: recombinant; tags: N-terminal GST; dsDNA, one strand shown
# T1 sequence: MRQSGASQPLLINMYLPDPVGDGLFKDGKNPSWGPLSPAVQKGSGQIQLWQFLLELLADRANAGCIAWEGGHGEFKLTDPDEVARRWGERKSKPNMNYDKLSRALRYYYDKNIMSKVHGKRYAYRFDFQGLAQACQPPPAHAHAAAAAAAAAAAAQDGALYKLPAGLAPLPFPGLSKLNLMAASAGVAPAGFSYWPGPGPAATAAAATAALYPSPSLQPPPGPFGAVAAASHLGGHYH
# Procedure, shortened: (§1)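 Human transcription factors carrying a GST fusion were produced in yeast, bound to glutathione beads, tagged with DNA barcodes and pooled together with a tag-only sample. Each pool was held with 200 nmole of a random double-stranded 16-mer DNA library in Tris/NaCl/DTT/glycerol buffer for 30 min at room temperature, then washed, crosslinked in 0.1% formaldehyde, proximity-ligated with BsaI/T4 ligase (1 h, 37 °C), PCR-amplified and sequenced on an Illumina NextSeq500. Binding signal is the read frequency of each hexamer for a given factor divided by its frequency in the tag-only sample.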
# ETV5 = ETV5 (Homo sapiens, UniProt P41161 1-510); settings: protein: recombinant; tags: N-terminal GST; dsDNA, one strand shown
# ETV5, sequence (P41161 whole entry): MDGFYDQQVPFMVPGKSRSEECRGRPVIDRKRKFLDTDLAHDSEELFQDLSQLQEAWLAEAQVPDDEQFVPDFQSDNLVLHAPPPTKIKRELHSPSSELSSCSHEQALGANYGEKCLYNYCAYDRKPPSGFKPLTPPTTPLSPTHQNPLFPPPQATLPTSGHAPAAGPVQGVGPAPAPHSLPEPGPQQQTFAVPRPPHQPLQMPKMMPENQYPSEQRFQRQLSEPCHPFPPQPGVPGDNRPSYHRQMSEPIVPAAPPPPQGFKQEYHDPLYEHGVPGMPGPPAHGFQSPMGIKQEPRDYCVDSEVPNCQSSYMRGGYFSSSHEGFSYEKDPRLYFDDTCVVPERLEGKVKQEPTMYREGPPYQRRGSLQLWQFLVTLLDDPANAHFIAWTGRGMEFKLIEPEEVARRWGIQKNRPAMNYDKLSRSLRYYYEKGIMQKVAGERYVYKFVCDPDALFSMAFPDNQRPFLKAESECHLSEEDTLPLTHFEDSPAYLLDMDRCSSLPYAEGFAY
# Procedure, shortened: as §1
# HSF1 = HSF1 (Homo sapiens, UniProt Q00613 1-529); settings: protein: recombinant; tags: N-terminal GST; chain copies: 3; dsDNA, one strand shown
# HSF1, sequence (Q00613 whole entry): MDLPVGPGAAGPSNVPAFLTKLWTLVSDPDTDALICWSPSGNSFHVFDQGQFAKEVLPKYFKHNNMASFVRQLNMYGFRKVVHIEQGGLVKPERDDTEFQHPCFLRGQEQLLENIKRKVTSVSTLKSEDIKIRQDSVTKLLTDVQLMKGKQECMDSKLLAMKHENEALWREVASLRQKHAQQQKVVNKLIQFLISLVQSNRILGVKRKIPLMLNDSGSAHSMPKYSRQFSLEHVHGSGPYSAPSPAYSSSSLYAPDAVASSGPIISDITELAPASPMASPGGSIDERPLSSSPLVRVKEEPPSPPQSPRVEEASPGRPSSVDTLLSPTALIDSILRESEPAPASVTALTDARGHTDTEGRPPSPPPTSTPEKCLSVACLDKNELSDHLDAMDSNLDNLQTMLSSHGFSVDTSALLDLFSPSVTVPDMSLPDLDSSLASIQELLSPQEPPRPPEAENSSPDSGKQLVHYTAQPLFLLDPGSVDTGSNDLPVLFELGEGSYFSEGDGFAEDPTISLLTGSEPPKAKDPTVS
# Procedure, shortened: as §1
# SPIC = molecular target: T2, SPIC (Homo sapiens, UniProt Q8N5J4 1-248); settings: protein: recombinant; tags: N-terminal GST; dsDNA, one strand shown
# T2 sequence: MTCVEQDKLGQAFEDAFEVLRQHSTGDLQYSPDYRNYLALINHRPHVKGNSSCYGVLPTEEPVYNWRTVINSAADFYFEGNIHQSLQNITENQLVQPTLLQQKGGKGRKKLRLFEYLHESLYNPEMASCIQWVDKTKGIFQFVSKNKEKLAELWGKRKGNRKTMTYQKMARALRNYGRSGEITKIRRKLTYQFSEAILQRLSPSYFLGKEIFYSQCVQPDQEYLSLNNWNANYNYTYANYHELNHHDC
# Procedure, shortened: as §1
# ELF4 = ELF4 (Homo sapiens, UniProt Q99607 1-663); settings: protein: recombinant; tags: N-terminal GST; dsDNA, one strand shown
# ELF4, sequence (Q99607 whole entry): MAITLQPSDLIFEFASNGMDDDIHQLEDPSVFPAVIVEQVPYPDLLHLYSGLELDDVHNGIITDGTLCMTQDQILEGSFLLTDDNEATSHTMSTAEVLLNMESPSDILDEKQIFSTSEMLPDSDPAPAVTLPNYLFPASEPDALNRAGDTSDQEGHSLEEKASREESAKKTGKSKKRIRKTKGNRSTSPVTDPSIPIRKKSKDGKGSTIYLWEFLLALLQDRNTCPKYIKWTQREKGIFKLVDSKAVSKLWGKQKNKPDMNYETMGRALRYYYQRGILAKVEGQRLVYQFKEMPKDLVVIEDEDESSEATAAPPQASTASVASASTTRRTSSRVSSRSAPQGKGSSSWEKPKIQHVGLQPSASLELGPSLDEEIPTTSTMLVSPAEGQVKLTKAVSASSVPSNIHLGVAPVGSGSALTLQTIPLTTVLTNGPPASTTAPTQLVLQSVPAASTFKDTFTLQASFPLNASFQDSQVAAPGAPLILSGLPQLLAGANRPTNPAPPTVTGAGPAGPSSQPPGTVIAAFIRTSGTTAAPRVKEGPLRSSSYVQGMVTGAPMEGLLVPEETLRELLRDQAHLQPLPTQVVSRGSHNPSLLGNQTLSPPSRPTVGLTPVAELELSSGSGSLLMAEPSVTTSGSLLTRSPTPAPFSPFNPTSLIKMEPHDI
# Procedure, shortened: as §1
# ELK4 = molecular target: T3, ELK4 (Homo sapiens, UniProt P28324-2 1-405); settings: protein: recombinant; tags: N-terminal GST; dsDNA, one strand shown
# T3 sequence: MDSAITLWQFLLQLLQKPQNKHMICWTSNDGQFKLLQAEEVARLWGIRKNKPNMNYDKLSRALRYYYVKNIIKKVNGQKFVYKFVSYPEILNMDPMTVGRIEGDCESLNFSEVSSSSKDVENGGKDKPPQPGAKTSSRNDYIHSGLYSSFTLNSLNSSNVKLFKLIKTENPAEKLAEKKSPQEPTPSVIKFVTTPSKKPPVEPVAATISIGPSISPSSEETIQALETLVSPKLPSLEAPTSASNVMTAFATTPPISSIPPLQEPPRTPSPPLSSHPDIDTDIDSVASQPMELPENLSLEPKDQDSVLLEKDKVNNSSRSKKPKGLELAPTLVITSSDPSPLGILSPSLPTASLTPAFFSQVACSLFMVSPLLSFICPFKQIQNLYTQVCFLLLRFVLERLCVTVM
# Procedure, shortened: as §1
# ETV2 = molecular target: T4, ETV2 (Homo sapiens, UniProt O00321 1-342); settings: protein: recombinant; tags: N-terminal GST; dsDNA, one strand shown
# T4 sequence: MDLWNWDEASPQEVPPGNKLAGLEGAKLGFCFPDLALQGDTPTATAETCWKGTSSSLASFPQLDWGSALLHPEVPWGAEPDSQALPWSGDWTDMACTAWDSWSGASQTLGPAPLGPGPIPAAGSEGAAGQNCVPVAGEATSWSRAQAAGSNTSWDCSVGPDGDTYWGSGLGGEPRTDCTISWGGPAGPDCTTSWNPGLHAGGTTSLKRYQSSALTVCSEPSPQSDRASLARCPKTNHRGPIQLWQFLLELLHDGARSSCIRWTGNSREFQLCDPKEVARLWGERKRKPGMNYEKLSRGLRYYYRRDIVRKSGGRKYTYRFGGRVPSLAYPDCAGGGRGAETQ
# Procedure, shortened: as §1
# ELF3 = molecular target: T5, ELF3 (Homo sapiens, UniProt P78545 1-371); settings: protein: recombinant; tags: N-terminal GST; dsDNA, one strand shown
# T5 sequence: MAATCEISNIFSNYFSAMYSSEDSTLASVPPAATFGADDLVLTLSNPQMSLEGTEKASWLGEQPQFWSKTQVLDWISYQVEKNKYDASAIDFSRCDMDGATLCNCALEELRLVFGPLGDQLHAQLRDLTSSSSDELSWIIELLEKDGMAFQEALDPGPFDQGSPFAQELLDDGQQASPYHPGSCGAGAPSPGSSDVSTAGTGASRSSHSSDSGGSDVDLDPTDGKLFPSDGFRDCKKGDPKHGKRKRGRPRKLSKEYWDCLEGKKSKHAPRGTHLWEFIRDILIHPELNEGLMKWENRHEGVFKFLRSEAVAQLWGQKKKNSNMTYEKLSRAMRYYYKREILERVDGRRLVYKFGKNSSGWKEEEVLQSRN
# Procedure, shortened: as §1
# CRX = CRX (Homo sapiens, UniProt O43186 1-299); settings: protein: recombinant; tags: N-terminal GST; dsDNA, one strand shown
# CRX, sequence (O43186 whole entry): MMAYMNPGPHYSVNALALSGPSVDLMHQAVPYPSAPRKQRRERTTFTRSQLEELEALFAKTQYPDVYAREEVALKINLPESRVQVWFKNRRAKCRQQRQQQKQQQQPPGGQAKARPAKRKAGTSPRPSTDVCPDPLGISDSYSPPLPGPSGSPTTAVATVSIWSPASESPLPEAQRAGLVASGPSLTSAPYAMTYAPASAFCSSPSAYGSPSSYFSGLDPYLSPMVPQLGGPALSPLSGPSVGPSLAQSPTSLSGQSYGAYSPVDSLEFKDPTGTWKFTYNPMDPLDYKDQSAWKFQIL
# Procedure, shortened: as §1
# ETV1 = ETV1 (Homo sapiens, UniProt P50549 1-477); settings: protein: recombinant; tags: N-terminal GST; dsDNA, one strand shown
# ETV1, sequence (P50549 whole entry): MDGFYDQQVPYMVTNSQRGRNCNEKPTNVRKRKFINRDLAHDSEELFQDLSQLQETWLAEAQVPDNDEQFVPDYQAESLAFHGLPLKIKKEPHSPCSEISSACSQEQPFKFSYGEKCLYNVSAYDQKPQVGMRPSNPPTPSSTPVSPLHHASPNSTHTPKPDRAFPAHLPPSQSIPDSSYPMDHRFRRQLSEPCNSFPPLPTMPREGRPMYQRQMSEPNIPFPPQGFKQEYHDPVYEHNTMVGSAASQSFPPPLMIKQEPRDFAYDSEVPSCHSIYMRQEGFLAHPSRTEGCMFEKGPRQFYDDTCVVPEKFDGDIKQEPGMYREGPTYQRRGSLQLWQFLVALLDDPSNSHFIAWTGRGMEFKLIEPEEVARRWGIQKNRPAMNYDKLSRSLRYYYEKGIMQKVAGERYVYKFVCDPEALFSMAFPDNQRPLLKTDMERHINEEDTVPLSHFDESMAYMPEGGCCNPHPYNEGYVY
# Procedure, shortened: as §1
# ERF = molecular target: T6, ERF (Homo sapiens, UniProt P50548 1-548); settings: protein: recombinant; tags: N-terminal GST; dsDNA, one strand shown
# T6 sequence: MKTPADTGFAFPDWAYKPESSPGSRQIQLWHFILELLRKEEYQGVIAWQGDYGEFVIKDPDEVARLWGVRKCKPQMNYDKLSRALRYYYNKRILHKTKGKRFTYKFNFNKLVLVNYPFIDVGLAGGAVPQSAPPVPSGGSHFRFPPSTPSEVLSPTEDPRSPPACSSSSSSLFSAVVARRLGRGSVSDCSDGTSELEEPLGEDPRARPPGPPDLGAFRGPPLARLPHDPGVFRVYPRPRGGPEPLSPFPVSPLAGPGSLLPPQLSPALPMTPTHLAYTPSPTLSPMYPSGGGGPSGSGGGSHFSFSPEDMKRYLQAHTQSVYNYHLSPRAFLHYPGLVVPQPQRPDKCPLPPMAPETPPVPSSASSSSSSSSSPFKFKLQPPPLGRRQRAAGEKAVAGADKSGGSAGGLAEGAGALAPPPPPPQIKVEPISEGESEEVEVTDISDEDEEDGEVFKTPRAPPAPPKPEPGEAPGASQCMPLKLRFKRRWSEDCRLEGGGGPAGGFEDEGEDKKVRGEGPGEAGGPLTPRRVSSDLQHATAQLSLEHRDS
# Procedure, shortened: as §1
# ETV3L = molecular target: T7, ETV3L (Homo sapiens, UniProt Q6ZN32 1-361); settings: protein: recombinant; tags: N-terminal GST; dsDNA, one strand shown
# T7 sequence: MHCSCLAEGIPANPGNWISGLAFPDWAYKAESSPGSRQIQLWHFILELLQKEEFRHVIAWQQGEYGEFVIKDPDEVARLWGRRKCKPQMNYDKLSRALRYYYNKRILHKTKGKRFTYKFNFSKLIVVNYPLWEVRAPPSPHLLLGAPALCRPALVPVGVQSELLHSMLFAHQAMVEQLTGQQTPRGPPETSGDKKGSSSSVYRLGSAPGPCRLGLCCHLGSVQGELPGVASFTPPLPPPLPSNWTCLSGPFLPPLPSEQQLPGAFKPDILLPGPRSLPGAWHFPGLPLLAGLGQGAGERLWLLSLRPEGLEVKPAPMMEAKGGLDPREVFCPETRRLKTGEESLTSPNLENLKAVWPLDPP
# Procedure, shortened: as §1
# ETS2 = molecular target: T8, ETS2 (Homo sapiens, UniProt P15036 1-469); settings: protein: recombinant; tags: N-terminal GST; dsDNA, one strand shown
# T8 sequence: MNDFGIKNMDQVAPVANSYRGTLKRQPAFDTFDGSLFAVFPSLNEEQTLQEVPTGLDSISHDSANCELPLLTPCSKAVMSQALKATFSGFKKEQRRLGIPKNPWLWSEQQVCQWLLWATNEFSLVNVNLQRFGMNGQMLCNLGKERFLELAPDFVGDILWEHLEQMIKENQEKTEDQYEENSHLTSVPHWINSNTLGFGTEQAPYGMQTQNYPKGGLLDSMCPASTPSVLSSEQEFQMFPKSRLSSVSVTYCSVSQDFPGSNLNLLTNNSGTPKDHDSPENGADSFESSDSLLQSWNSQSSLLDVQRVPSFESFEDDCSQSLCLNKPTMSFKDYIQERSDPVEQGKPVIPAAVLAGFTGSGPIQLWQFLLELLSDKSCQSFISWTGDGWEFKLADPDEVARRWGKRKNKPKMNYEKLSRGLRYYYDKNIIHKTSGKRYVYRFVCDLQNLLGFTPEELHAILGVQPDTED
# Procedure, shortened: as §1
# SPDEF = molecular target: T9, SPDEF (Homo sapiens, UniProt O95238 1-335); settings: protein: recombinant; tags: N-terminal GST; dsDNA, one strand shown
# T9 sequence: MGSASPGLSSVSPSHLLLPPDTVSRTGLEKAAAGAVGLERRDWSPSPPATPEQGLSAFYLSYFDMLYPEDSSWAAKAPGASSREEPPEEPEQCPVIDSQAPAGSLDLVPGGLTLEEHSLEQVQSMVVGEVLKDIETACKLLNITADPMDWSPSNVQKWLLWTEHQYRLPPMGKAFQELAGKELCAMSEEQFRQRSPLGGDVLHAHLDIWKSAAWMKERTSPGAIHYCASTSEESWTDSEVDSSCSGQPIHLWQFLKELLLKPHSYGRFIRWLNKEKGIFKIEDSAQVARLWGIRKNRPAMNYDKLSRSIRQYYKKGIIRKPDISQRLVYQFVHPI
# Procedure, shortened: as §1
# ETV7 = molecular target: T10, ETV7 (Homo sapiens, UniProt Q9Y603 1-341); settings: protein: recombinant; tags: N-terminal GST; dsDNA, one strand shown
# T10 sequence: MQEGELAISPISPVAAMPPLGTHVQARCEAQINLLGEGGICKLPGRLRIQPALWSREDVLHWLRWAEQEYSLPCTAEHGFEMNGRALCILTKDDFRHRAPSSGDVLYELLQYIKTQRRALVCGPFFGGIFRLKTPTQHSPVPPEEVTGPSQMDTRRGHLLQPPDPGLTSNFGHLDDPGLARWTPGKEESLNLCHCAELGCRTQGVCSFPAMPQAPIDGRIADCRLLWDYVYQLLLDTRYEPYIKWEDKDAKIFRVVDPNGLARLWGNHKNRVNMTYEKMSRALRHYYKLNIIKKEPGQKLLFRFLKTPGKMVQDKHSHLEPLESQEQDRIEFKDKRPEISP
# Procedure, shortened: as §1
# ELF5 = molecular target: T11, ELF5 (Homo sapiens, UniProt Q9UKW6-2 1-255); settings: protein: recombinant; tags: N-terminal GST; dsDNA, one strand shown
# T11 sequence: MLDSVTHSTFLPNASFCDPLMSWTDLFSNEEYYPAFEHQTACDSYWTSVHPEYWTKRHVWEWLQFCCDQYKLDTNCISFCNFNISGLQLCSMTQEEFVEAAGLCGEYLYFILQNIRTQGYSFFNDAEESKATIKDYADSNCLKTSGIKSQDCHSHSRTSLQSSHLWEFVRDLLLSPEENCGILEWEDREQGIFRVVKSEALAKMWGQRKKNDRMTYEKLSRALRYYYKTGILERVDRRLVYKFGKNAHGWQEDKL
# Procedure, shortened: as §1
# ETV3 = molecular target: T12, ETV3 (Homo sapiens, UniProt P41162-2 1-143); settings: protein: recombinant; tags: N-terminal GST; dsDNA, one strand shown
# T12 sequence: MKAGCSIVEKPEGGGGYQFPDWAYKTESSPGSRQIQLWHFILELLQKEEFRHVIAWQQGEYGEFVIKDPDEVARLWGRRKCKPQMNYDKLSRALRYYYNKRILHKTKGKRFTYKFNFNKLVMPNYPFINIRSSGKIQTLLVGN
# Procedure, shortened: as §1
# ETV6 = ETV6 (Homo sapiens, UniProt P41212 1-452); settings: protein: recombinant; tags: N-terminal GST; dsDNA, one strand shown
# ETV6, sequence (P41212 whole entry): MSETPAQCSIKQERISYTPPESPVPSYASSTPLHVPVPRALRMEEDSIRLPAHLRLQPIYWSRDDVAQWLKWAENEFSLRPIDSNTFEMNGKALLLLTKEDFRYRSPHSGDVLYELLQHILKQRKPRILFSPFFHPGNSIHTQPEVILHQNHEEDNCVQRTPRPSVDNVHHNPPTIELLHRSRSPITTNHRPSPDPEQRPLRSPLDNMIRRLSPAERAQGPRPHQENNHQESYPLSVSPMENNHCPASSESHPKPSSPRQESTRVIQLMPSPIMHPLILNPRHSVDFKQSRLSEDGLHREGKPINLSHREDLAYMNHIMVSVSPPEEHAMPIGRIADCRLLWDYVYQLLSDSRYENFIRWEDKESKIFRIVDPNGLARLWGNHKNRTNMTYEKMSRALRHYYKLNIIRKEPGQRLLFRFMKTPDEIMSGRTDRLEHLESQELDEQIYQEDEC
# Procedure, shortened: as §1
sequence,measurement,setting,value
TGTTTT,binding signal,FEV,"1.24 fold enrichment (6-mer frequency, TF over GST control)"
same,binding signal,ETV5,"1.42 fold enrichment (6-mer frequency, TF over GST control)"
same,binding signal,HSF1,"1.21 fold enrichment (6-mer frequency, TF over GST control)"
same,binding signal,SPIC,"1.36 fold enrichment (6-mer frequency, TF over GST control)"
same,binding signal,ELF4,"1.37 fold enrichment (6-mer frequency, TF over GST control)"
same,binding signal,ELK4,"1.35 fold enrichment (6-mer frequency, TF over GST control)"
same,binding signal,ETV2,"1.38 fold enrichment (6-mer frequency, TF over GST control)"
same,binding signal,ELF3,"1.33 fold enrichment (6-mer frequency, TF over GST control)"
same,binding signal,CRX,"1.23 fold enrichment (6-mer frequency, TF over GST control)"
same,binding signal,ETV1,"1.29 fold enrichment (6-mer frequency, TF over GST control)"
same,binding signal,ERF,"1.26 fold enrichment (6-mer frequency, TF over GST control)"
same,binding signal,ETV3L,"1.37 fold enrichment (6-mer frequency, TF over GST control)"
same,binding signal,ETS2,"1.36 fold enrichment (6-mer frequency, TF over GST control)"
same,binding signal,SPDEF,"1.41 fold enrichment (6-mer frequency, TF over GST control)"
same,binding signal,ETV7,"1.28 fold enrichment (6-mer frequency, TF over GST control)"
same,binding signal,ELF5,"1.48 fold enrichment (6-mer frequency, TF over GST control)"
same,binding signal,ETV3,"1.46 fold enrichment (6-mer frequency, TF over GST control)"
same,binding signal,ETV6,"1.39 fold enrichment (6-mer frequency, TF over GST control)"
